According to the supplement of paper PMC8728848:
About 410 targets per protein were measured; listed, in parts, are those with the strongest signals and a random draw of the rest.

How the values were obtained:
Assay in all cases: glycan array binding signal (z-score within array); higher = stronger binding
Conditions in all cases: glycan notation: IUPAC condensed, linker removed
[1] = molecular target: Fuc(a1-2)Gal(b1-4)GlcNAc(b1-6)GalNAc
In short: (§1)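 Columns mapping to the same glycan were averaged after glycan names were converted to IUPAC-condensed notation. The data come from 3228 arrays in the Consortium for Functional Glycomics database, limited to those with an available protein sequence. Binding is reported as a within-array Z-score averaged across arrays of one protein sequence and across linkers.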

[2] = molecular target: Fuc(a1-2)[Gal(a1-3)]Gal(b1-3)GalNAc
In short: as §1

[3] = molecular target: Fuc(a1-2)[Gal(a1-3)]Gal(b1-3)GlcNAc
In short: as §1

[4] = molecular target: Fuc(a1-2)[Gal(a1-3)]Gal(b1-3)GlcNAc(b1-2)Man(a1-3)[Fuc(a1-2)[Gal(a1-3)]Gal(b1-3)GlcNAc(b1-2)Man(a1-6)]Man(b1-4)GlcNAc(b1-4)[Fuc(a1-6)]GlcNAc
In short: as §1

[5] = molecular target: Fuc(a1-2)[Gal(a1-3)]Gal(b1-4)GlcNAc(b1-3)[Fuc(a1-2)[Gal(a1-3)]Gal(b1-4)GlcNAc(b1-6)]GalNAc
In short: as §1

[6] = molecular target: Fuc(a1-2)[GalNAc(a1-3)]Gal(b1-4)GlcNAc(b1-3)[Fuc(a1-2)[GalNAc(a1-3)]Gal(b1-4)GlcNAc(b1-6)]GalNAc
In short: as §1

[7] = molecular target: Fuc(a1-3)[Gal(b1-4)]GlcNAc(b1-3)Gal(b1-4)[Fuc(a1-3)]GlcNAc(b1-3)Gal(b1-4)[Fuc(a1-3)]GlcNAc
In short: as §1

[8] = molecular target: Gal(a1-3)Gal(b1-3)[Fuc(a1-4)]GlcNAc(b1-2)Man(a1-3)[Gal(a1-3)Gal(b1-3)[Fuc(a1-4)]GlcNAc(b1-2)Man(a1-6)]Man(b1-4)GlcNAc(b1-4)GlcNAc
In short: as §1

[9] = molecular target: Gal(b1-3)GalNAc(b1-3)Gal(a1-4)Gal(b1-4)Glc
In short: as §1

[10] = molecular target: Gal(b1-3)GlcNAc(a1-3)Gal(b1-4)GlcNAc
In short: as §1

[11] = molecular target: Gal(b1-3)GlcNAc(b1-2)Man(a1-3)[GlcNAc(b1-4)][Gal(b1-3)GlcNAc(b1-2)Man(a1-6)]Man(b1-4)GlcNAc(b1-4)GlcNAc
In short: as §1

[12] = molecular target: Gal(b1-3)GlcNAc(b1-3)Gal(b1-4)Glc
In short: as §1

[13] = molecular target: Gal(b1-3)[Fuc(a1-4)]GlcNAc(b1-2)Man
In short: as §1

[14] = molecular target: Gal(b1-3)[Neu5Ac(a2-6)]GlcNAc(b1-4)Gal(b1-4)Glc
In short: as §1

Gal(b1-4)GlcNAc = molecular target: Gal(b1-4)GlcNAc
In short: as §1

[15] = molecular target: Gal(b1-4)GlcNAc(b1-2)Man(a1-6)[GlcNAc(b1-2)Man(a1-3)]Man(b1-4)GlcNAc(b1-4)GlcNAc
In short: as §1

[16] = molecular target: Gal(b1-4)GlcNAc(b1-2)[Gal(b1-4)GlcNAc(b1-4)]Man(a1-3)[GlcNAc(b1-4)][Gal(b1-4)GlcNAc(b1-2)Man(a1-6)]Man(b1-4)GlcNAc(b1-4)GlcNAc
In short: as §1

[17] = molecular target: Gal(b1-4)GlcNAc(b1-3)Gal(b1-4)GlcNAc(b1-3)Gal(b1-4)GlcNAc(b1-2)Man(a1-3)[Gal(b1-4)GlcNAc(b1-3)Gal(b1-4)GlcNAc(b1-3)Gal(b1-4)GlcNAc(b1-2)Man(a1-6)]Man(b1-4)GlcNAc(b1-4)[Fuc(a1-6)]GlcNAc
In short: as §1

[18] = molecular target: Gal(b1-4)GlcNAc(b1-3)Gal(b1-4)GlcNAc(b1-3)Gal(b1-4)GlcNAc(b1-3)Gal(b1-4)GlcNAc(b1-2)Man(a1-3)[Gal(b1-4)GlcNAc(b1-3)Gal(b1-4)GlcNAc(b1-3)Gal(b1-4)GlcNAc(b1-3)Gal(b1-4)GlcNAc(b1-2)Man(a1-6)]Man(b1-4)GlcNAc(b1-4)[Fuc(a1-6)]GlcNAc
In short: as §1

[19] = molecular target: Gal(b1-4)GlcNAc(b1-3)Gal(b1-4)GlcNAc(b1-3)Gal(b1-4)GlcNAc(b1-3)Gal(b1-4)GlcNAc(b1-2)[Gal(b1-4)GlcNAc(b1-3)Gal(b1-4)GlcNAc(b1-3)Gal(b1-4)GlcNAc(b1-3)Gal(b1-4)GlcNAc(b1-6)]Man(a1-6)[Gal(b1-4)GlcNAc(b1-3)Gal(b1-4)GlcNAc(b1-3)Gal(b1-4)GlcNAc(b1-3)Gal(b1-4)GlcNAc(b1-2)Man(a1-3)]Man(b1-4)GlcNAc(b1-4)[Fuc(a1-6)]GlcNAc
In short: as §1

[20] = molecular target: Gal(b1-4)GlcNAc(b1-3)Gal(b1-4)GlcNAc(b1-3)Gal(b1-4)GlcNAc(b1-3)Gal(b1-4)GlcNAc(b1-3)Gal(b1-4)GlcNAc(b1-2)Man(a1-3)[Gal(b1-4)GlcNAc(b1-3)Gal(b1-4)GlcNAc(b1-3)Gal(b1-4)GlcNAc(b1-3)Gal(b1-4)GlcNAc(b1-3)Gal(b1-4)GlcNAc(b1-2)Man(a1-6)]Man(b1-4)GlcNAc(b1-4)[Fuc(a1-6)]GlcNAc
In short: as §1

Gal(b1-6)Gal = molecular target: Gal(b1-6)Gal
In short: as §1

Gal3S(b1-3)GalNAc = molecular target: Gal3S(b1-3)GalNAc
In short: as §1

[21] = molecular target: Gal3S(b1-4)[Fuc(a1-3)]Glc6S
In short: as §1

Gal6S(b1-4)Glc = molecular target: Gal6S(b1-4)Glc
In short: as §1

Gal6S(b1-4)GlcNAc6S = molecular target: Gal6S(b1-4)GlcNAc6S
In short: as §1

GalNAc(b1-4)GlcNAc6S = molecular target: GalNAc(b1-4)GlcNAc6S
In short: as §1

Glc(a1-6)Glc(a1-6)Glc = molecular target: Glc(a1-6)Glc(a1-6)Glc
In short: as §1

GlcA(b1-3)Gal = molecular target: GlcA(b1-3)Gal
In short: as §1

[22] = molecular target: GlcNAc(a1-4)Gal(b1-4)GalNAc
In short: as §1

[23] = molecular target: GlcNAc(b1-2)Man(a1-3)[GlcNAc(b1-4)][GlcNAc(b1-2)Man(a1-6)]Man(b1-4)GlcNAc(b1-4)[Fuc(a1-6)]GlcNAc
In short: as §1

[24] = molecular target: GlcNAc(b1-2)[GlcNAc(b1-4)]Man(a1-3)[GlcNAc(b1-4)][GlcNAc(b1-2)Man(a1-6)]Man(b1-4)GlcNAc(b1-4)GlcNAc
In short: as §1

[25] = molecular target: GlcNAc(b1-2)[GlcNAc(b1-6)]Man(a1-6)[GlcNAc(b1-2)Man(a1-3)]Man(b1-4)GlcNAc(b1-4)[Fuc(a1-6)]GlcNAc
In short: as §1

[26] = molecular target: GlcNAc(b1-3)Gal(b1-4)GlcNAc(b1-2)[GlcNAc(b1-3)Gal(b1-4)GlcNAc(b1-6)]Man(a1-6)[GlcNAc(b1-3)Gal(b1-4)GlcNAc(b1-2)Man(a1-3)]Man(b1-4)GlcNAc(b1-4)GlcNAc
In short: as §1

[27] = molecular target: GlcNAc(b1-3)Gal(b1-4)GlcNAc(b1-3)Gal(b1-4)GlcNAc(b1-2)Man(a1-3)[GlcNAc(b1-3)Gal(b1-4)GlcNAc(b1-3)Gal(b1-4)GlcNAc(b1-2)Man(a1-6)]Man(b1-4)GlcNAc(b1-4)GlcNAc
In short: as §1

[28] = molecular target: GlcNAc(b1-3)Gal(b1-4)GlcNAc(b1-3)[GlcNAc(b1-3)Gal(b1-4)GlcNAc(b1-3)]GalNAc
In short: as §1

Kdn(a2-6)Gal(b1-4)GlcNAc = molecular target: Kdn(a2-6)Gal(b1-4)GlcNAc
In short: as §1

[29] = molecular target: Neu5Ac(a2-3)Gal(b1-3)GlcNAc(b1-6)GalNAc
In short: as §1

[30] = molecular target: Neu5Ac(a2-3)Gal(b1-3)GlcNAc6S
In short: as §1

[31] = molecular target: Neu5Ac(a2-3)Gal(b1-3)[Neu5Ac(a2-6)]GlcNAc(b1-3)[Fuc(a1-3)[Gal(b1-4)]GlcNAc(b1-6)]Gal(b1-4)Glc
In short: as §1

Neu5Ac(a2-3)Gal(b1-4)Glc = molecular target: Neu5Ac(a2-3)Gal(b1-4)Glc
In short: as §1

[32] = molecular target: Neu5Ac(a2-3)Gal(b1-4)GlcNAc(b1-3)Gal(b1-3)GlcNAc
In short: as §1

[33] = molecular target: Neu5Ac(a2-3)Gal(b1-4)GlcNAc(b1-6)[Gal(b1-3)]GalNAc
In short: as §1

Neu5Ac(a2-3)GalNAc = molecular target: Neu5Ac(a2-3)GalNAc
In short: as §1

[34] = molecular target: Neu5Ac(a2-6)Gal(b1-4)GlcNAc(b1-2)Man(a1-3)Man(b1-4)GlcNAc(b1-4)GlcNAc
In short: as §1

[35] = molecular target: Neu5Ac(a2-8)Neu5Ac(a2-3)Gal(b1-3)GalNAc(b1-4)[Neu5Ac(a2-8)Neu5Ac(a2-3)]Gal(b1-4)Glc
In short: as §1

[36] = molecular target: Neu5Ac(a2-8)Neu5Ac(a2-8)Neu5Ac
In short: as §1

[37] = molecular target: Neu5Gc(a2-3)Gal(b1-4)GlcNAc
In short: as §1

B1: Sebin1 (Coprinopsis cinerea), A8PEE3 (protein)
chain: MTSPFYAHIHNVQDDNTWRFTLIFANRATADEWWRAISEAPANTSIAKSITRVTPQYYTHDVNIWNIWNFFADGNIKSISERFRGRLFIVLENDRGGRGITVIPPVPIVDHVSGNWFYIRSKTAPHLFWYYDERRSSIYASKEKRTRFKISIRNPSSQTPKNAIMINTDDVTIHIKENLYVGVDNNLGHIIPTRAYRTFKFGELESGAIAGFDVVENIEERCSSTFDGASLSISGPDSSSPGEPWELV
[1]
  glycan array binding signal (z-score): 4.71
[2]
  glycan array binding signal (z-score): -0.147
[3]
  glycan array binding signal (z-score): -0.29
[4]
  glycan array binding signal (z-score): 2.8
[5]
  glycan array binding signal (z-score): 3.52
[6]
  glycan array binding signal (z-score): 1.28
[7]
  glycan array binding signal (z-score): -0.039
[8]
  glycan array binding signal (z-score): 2.45
[9]
  glycan array binding signal (z-score): 0.187
[10]
  glycan array binding signal (z-score): -0.485
[11]
  glycan array binding signal (z-score): 2.39
[12]
  glycan array binding signal (z-score): -0.671
[13]
  glycan array binding signal (z-score): 0.391
[14]
  glycan array binding signal (z-score): 0.647
Gal(b1-4)GlcNAc
  glycan array binding signal (z-score): -0.703
[15]
  glycan array binding signal (z-score): -0.684
[16]
  glycan array binding signal (z-score): 0.136
[17]
  glycan array binding signal (z-score): 13.4
[18]
  glycan array binding signal (z-score): 6.4
[19]
  glycan array binding signal (z-score): 2.44
[20]
  glycan array binding signal (z-score): 2.62
Gal(b1-6)Gal
  glycan array binding signal (z-score): 0.332
Gal3S(b1-3)GalNAc
  glycan array binding signal (z-score): -0.501
[21]
  glycan array binding signal (z-score): 0.696
Gal6S(b1-4)Glc
  glycan array binding signal (z-score): 0.006
Gal6S(b1-4)GlcNAc6S
  glycan array binding signal (z-score): 0.222
GalNAc(b1-4)GlcNAc6S
  glycan array binding signal (z-score): 0.053
Glc(a1-6)Glc(a1-6)Glc
  glycan array binding signal (z-score): -0.354
GlcA(b1-3)Gal
  glycan array binding signal (z-score): -0.505
[22]
  glycan array binding signal (z-score): -0.32
[23]
  glycan array binding signal (z-score): -0.296
[24]
  glycan array binding signal (z-score): 2.33
[25]
  glycan array binding signal (z-score): -0.058
[26]
  glycan array binding signal (z-score): -0.792
[27]
  glycan array binding signal (z-score): 0.145
[28]
  glycan array binding signal (z-score): -0.696
Kdn(a2-6)Gal(b1-4)GlcNAc
  glycan array binding signal (z-score): -0.282
[29]
  glycan array binding signal (z-score): -0.335
[30]
  glycan array binding signal (z-score): -0.146
[31]
  glycan array binding signal (z-score): -0.727
Neu5Ac(a2-3)Gal(b1-4)Glc
  glycan array binding signal (z-score): 3.86
[32]
  glycan array binding signal (z-score): -0.415
[33]
  glycan array binding signal (z-score): 2.49
Neu5Ac(a2-3)GalNAc
  glycan array binding signal (z-score): -0.458
[34]
  glycan array binding signal (z-score): -0.4
[35]
  glycan array binding signal (z-score): -0.152
[36]
  glycan array binding signal (z-score): -0.546
[37]
  glycan array binding signal (z-score): -0.074
